This assay in a line: chemical genetic growth profiling, strain panel (AID 1159580).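 Note: tested at 20 µM; growth read once vehicle control cultures reached saturation at 30 °C; 1 = growth at the plate median or of vehicle wells; lower values mean less growth of the strain.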 Conditions: S. cerevisiae deletion strains, growth OD.
[1] abbreviates: locus YAL040C, strain CLN3, hits give low values.
Where [2] appears, read: locus YCL061C, strain MRC1 (second series), hits give low values.
Where [3] appears, read: locus YDR363W, strain ESC2, hits give low values.
[4] abbreviates: locus YER002W, strain NOP16, hits give low values.
The mark [5] stands for this setting: locus YMR307W, strain GAS1, hits give low values.
[6] abbreviates: locus YNL153C, strain GIM3, hits give low values.
[7] abbreviates: locus YNL175C, strain NOP13, hits give low values.
Setting [8] is: locus YNL197C, strain WHI3, hits give low values.
Where [9] appears, read: locus YNL224C, strain SQS1, hits give low values.
[10] abbreviates: locus YNL322C, strain KRE1, hits give low values.
The mark [11] stands for this setting: locus YOR083W, strain WHI5 (second series), hits give low values.

Molecules are shown by their SMILES. About 2,000 (36%) of roughly 5,500 compounds were called active. Inconclusive results (about 18%) are left out. The list shows a part of the results. Unmarked numbers belong to inactive results. Cut-off read from the data, not from the text of the source: active = normalized growth mostly below about 0.91 (no sharp cut-off); inconclusive = no clear call, values can overlap the other calls; inactive = mostly above about 0.92.

With `CN1CCc2cc(O)cc3c2[C@H]1Cc1ccc(O)c(O)c1-3`, the normalized growth reads like this: (locus YAL013W, strain DEP1, hits give low values) 0.844 (active); under setting [1], 1.06; under setting [2], 0.794 (active); under setting [3], 0.927; under setting [4], 1; (locus YGR078C, strain PAC10, hits give low values) 0.946. The normalized growth reads like this: (locus YJR075W, strain HOC1, hits give low values) 0.492 (active); under setting [5], 0.798 (active); under setting [6], 0.902; under setting [7], 0.994; under setting [8], 1.02; under setting [9], 1.03. Also, the normalized growth was 0.786 (active) under setting [10]; 0.912 under setting [11]; 0.575 (active) (locus YPL055C, strain LGE1, hits give low values); 0.876 (active) (locus YPL241C, strain CIN2, hits give low values).
As to `CCCN1CC[C@@H]2c3cc(O)ccc3CC[C@@H]21`, the normalized growth runs as follows: under setting [1], 1.02; under setting [2], 1.01; under setting [3], 1.01; under setting [4], 1.01; under setting [5], 1; under setting [6], 1.04. The normalized growth runs as follows: under setting [7], 1.01; under setting [8], 1.01; under setting [9], 1.02; under setting [10], 1.01; under setting [11], 1.01.
